Laboratory results: PubChem BioAssay AID504652 (National Center for Advancing Translational Sciences (NCATS), 2011)
Screen size: about 360,000 compounds; about 11,000 (3.1%) were called active. Rule as the data show it: active = activity change below about -30%; inactive = the rest. This excerpt belongs to a sample that is enriched for actives.

Molecular target: D(1A) dopamine receptor (Homo sapiens) (UniProt P21728)
Experiment: Antagonist of Human D 1 Dopamine Receptor: qHTS
Conditions: HEK293 TREx D1 cells, calcium flux, dopamine EC80; at 10 µM; active compounds read low
How it was run: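 Tetracycline-induced HEK293 Trex D1 cells, force-coupled to calcium, dye-loaded; compounds added and read 180 s, then EC80 dopamine added and calcium flux tracked kinetically another 180 s.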
% is scaled to controls: 0 for no effect and ±100 for the full control effect.

Chain of D(1A) dopamine receptor (Homo sapiens) (P21728 whole entry, looked up): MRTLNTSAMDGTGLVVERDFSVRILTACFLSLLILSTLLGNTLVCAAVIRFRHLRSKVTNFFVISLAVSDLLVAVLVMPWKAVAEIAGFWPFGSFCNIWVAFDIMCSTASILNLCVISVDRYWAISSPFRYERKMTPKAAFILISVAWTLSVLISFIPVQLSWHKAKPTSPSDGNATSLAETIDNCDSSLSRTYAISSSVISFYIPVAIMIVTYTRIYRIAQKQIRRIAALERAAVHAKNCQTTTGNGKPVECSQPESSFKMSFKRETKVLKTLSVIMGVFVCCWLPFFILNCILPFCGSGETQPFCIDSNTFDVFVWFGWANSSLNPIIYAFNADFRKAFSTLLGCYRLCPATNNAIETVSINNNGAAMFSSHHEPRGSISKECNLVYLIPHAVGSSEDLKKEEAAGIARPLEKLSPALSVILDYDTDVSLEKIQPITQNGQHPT

| Structure (SMILES) | activity change, negative = inhibition |
| --- | --- |
| CCOC(=O)c1cnc2c(C)cc(C)cc2c1Nc1ccc(N2CCOCC2)cc1 | 15.4% (inactive) |
| COc1ccc(CNC(=O)c2cc3c(=O)[nH]c4ccccc4c3s2)cc1 | -33.6% (active) |
| CCOC(=O)Cn1c(=O)n(-c2ccccc2OC)c2nc(-c3cccc(F)c3)nc(C(N)=O)c21 | -25% (inactive) |
| Cc1cccc(CSc2nc3c(c(=O)n2C)SCC3)c1 | -31.4% (active) |
| Cc1ccc(Cl)cc1NC(=O)/C(C#N)=C\c1cn(Cc2ccc(F)cc2)c2ccccc12 | -3.88% (inactive) |
| COc1cccc(NC(=O)CN(C)C(=O)c2ccccc2CCc2ccccc2)c1 | 3.89% (inactive) |
| O=C(c1ccc(-c2ccccc2)cc1)C1CCCN(C(=O)c2cncs2)C1 (stereo not given) | -2.69% (inactive) |
| Cc1ccc(N(C)C(=O)C2CCN(S(=O)(=O)c3ccc4c(c3)CCCN4C(=O)C3CCC3)CC2)cc1 | 10.1% (inactive) |
| O=C(CSc1oc(-c2ccccc2)nc1S(=O)(=O)c1ccc(Br)cc1)NC1CCCCC1 | 8.79% (inactive) |
| O=C1CCc2cc(S(=O)(=O)Nc3ccc(C(F)(F)F)cc3)cc3c2N1CC3 | -8.34% (inactive) |
| Cn1c(=O)c(=O)n(C)c2cc(S(=O)(=O)NCCN3CCN(c4ccccc4F)CC3)ccc21 | -46.1% (active) |
| CCCc1nn2c(=O)cc(COC(=O)c3ccc(NC(=O)COc4ccc(F)cc4)cc3)nc2s1 | -16.4% (inactive) |
| c1cnn(-c2cc(N3CCOCC3)ncn2)c1 | 3.42% (inactive) |
| O=C(Cc1ccc(-n2c(=O)[nH]c3ccccc3c2=O)cc1)N1CCN(c2cccc(Cl)c2)CC1 | -8.8% (inactive) |
| CN(C)CCCn1c(=O)n(Cc2ccccc2)c(=O)c2c3c(sc21)CCCCC3 | 3.11% (inactive) |
| Cc1ccc(Cl)cc1N(C)C(=O)C1CCCN(c2ncnc3onc(-c4ccc(F)cc4)c23)C1 (stereo not given) | 3.58% (inactive) |
| CCC(CC)c1nn2cc(-c3ccccc3)nc2s1 | 14.7% (inactive) |
| O=C(CSc1nnc(-c2ccncc2)n1-c1ccccc1)Nc1ccc(Cl)c(Cl)c1 | 7.05% (inactive) |
| CC(=O)c1cc(NC(=O)c2ccccc2)c(=O)oc1/C=C/N(C)C | 0.591% (inactive) |
| COc1ccc(/C(O)=C2/C(=O)C(=O)N(CCCN(C)C)C2c2ccccc2)cc1OC (stereo not given) | -33.2% (active) |
| CCc1ccccc1NC(=O)c1cnn(-c2ccc(F)cc2)c1C1CCNCC1 | -15.1% (inactive) |
| O=[N+]([O-])c1ccc2[nH]c3c(c2c1)CCCC3O (stereo not given) | -30.8% (active) |
| O=S(=O)(Nc1ccccc1)c1ccc(NS(=O)(=O)c2cccs2)cc1 | -3.97% (inactive) |

| Structure (SMILES) | activity change, negative = inhibition |
| --- | --- |
| COc1cccc(CNC(=O)CCC(=O)N2CC3CCCN3c3ccccc32)c1 (stereo not given) | -1.97% (inactive) |
| COc1cccc(C(=O)NCc2ccc3c(c2)CCN3C(=O)c2ccncc2)c1 | -7.86% (inactive) |
| COc1ccc(-c2nc(CN3CCC(C(=O)NCCN(CC(C)C)CC(C)C)CC3)c(C)o2)cc1OC | -3.04% (inactive) |
| Cc1ccc(S(=O)(=O)N(CC(=O)Nc2ccc(Cl)cc2Cl)c2ccccc2C)cc1 | -14.7% (inactive) |
| Cc1ccccc1NC(=O)c1cc2c([nH]c1=O)CC(C)(C)CC2=O | -6.86% (inactive) |
| CC(=O)Nc1cc(C(=O)NCc2ccc(F)cc2)ccc1Sc1ccc(F)cc1 | 3.13% (inactive) |
| CCc1cccc(NC(=O)Cn2nc(CC)n3c(cc4cc(C)ccc43)c2=O)c1 | 4.91% (inactive) |
| C=CCn1c(=S)[nH]c2scc(-c3ccco3)c2c1=O | -62.9% (active) |
| COc1cc(OC)c2ccc(=O)oc2c1C(CCN1CCN(c2ccccc2)CC1)c1ccc2c(c1)OCO2 (stereo not given) | -83.8% (active) |
| CCOC(=O)Cc1ccc(NC(=O)Nc2c[nH]c(=O)[nH]c2=O)cc1 | 0.423% (inactive) |
| COc1cc(C(=O)NCCS(=O)(=O)N2CCN(c3ccccc3)CC2)cc(OC)c1OC | -13.9% (inactive) |
| CCCCCCCCCCCCN1C(=O)CSC1c1cccnc1 (stereo not given) | -34.3% (active) |
| COc1ccc(-n2nc3c(c2NC(=O)Cc2cccc(C)c2)CS(=O)C3)cc1 (stereo not given) | -10.2% (inactive) |
| CCN(Cc1ccccc1)S(=O)(=O)c1cc2c3c(c1)CCN3C(=O)CC2 | -34.1% (active) |
| CC(Nc1nc(N2CCN(CCO)CC2)nc2ccccc12)c1ccccc1 (stereo not given) | 2.98% (inactive) |
| CC(C)CNC(=S)Nc1ccc(F)cc1 | 12.4% (inactive) |
| CC(C)(C)C1CCc2c(sc(NC(=O)c3ccccc3F)c2C(=O)N2CCCCC2)C1 (stereo not given) | 4.22% (inactive) |
| CCOc1ccccc1/C=N/NC(=O)CNC(=O)COc1ccccc1 | -1.88% (inactive) |
| Cn1c(CC(=O)NNC(=O)c2ccccc2F)nc2ccccc21 | -11.4% (inactive) |
| CN(C)CC/C=C1\c2ccccc2CSc2ccccc21 | -62.1% (active) |
| Cc1nn(Cc2ccccc2)c(C)c1CNC(=O)c1ccc(F)c(S(=O)(=O)N2CCOCC2)c1 | -20.4% (inactive) |
| COc1ccc(Oc2coc3cc(OC(=O)c4cncc(Br)c4)ccc3c2=O)cc1 | -0.64% (inactive) |
| COC(=O)c1ccc(/C=N/OCC(=O)Nc2cc(F)ccc2F)cc1 | -33% (active) |

| Structure (SMILES) | activity change, negative = inhibition |
| --- | --- |
| Cc1cn(C)c(CC(=O)NCc2ccc(Cl)cc2)c1C(=O)O | -2.23% (inactive) |
| CCC(=O)c1ccc(OCC(=O)Nc2ccc(N3CCCCC3)cc2)cc1 | 16.6% (inactive) |
| Cc1ccc(-c2nc(SCc3ccc(Br)cc3)n3[nH]c(=O)cc3n2)cc1 | -5.43% (inactive) |
| CCOc1cccc(SCc2noc(C(=O)NC(C)C)c2C(=O)O)c1 | 3.21% (inactive) |
| COCCCNC(=O)/C(C#N)=C/c1c(N2CCCCCC2)nc2ccccn2c1=O | 13.8% (inactive) |
| Cc1cccc(N2CCN(C3=C(c4ccccc4)C(=O)c4ccccc43)CC2)c1C | 18% (inactive) |
| COc1cccc(C(=O)Nc2ccc(-c3cc(C(F)(F)F)nn3-c3ccccc3)cc2)c1 | -9.33% (inactive) |
| Cc1csc(NC(=O)C2=COCCO2)n1 | -2.15% (inactive) |
| COc1cc(OC)cc(C(=O)Nc2c(C(=O)Nc3ccc(F)cc3)oc3ccccc23)c1 | -9.05% (inactive) |
| CCOc1ccc(-c2cc3c(=O)n(CC(=O)NCc4ccc(OC)cc4)ccn3n2)cc1 | 8.73% (inactive) |
| CCOC(=O)c1c(C)[nH]c(C2=NNC(=NC(C)COC)SC2)c1C (stereo not given) | -30% (active) |
| CCc1ccc(CNC(=O)c2cc3cc4ccc(OC)cc4nc3o2)cc1 | 2.97% (inactive) |
| Cc1nc(CNS(=O)(=O)c2cc([N+](=O)[O-])ccc2C)cs1 | 8.15% (inactive) |
| COC(=O)c1nc(NC(=O)c2ccc(C(C)(C)C)cc2)n[nH]1 | -14.1% (inactive) |
| O=C(NCC(c1ccco1)S(=O)(=O)c1cccs1)c1ccc(F)cc1 (stereo not given) | -7.39% (inactive) |
| CC(=O)NCC(=O)N1CCC(n2nccc2NC(=O)CCCc2ccccc2)CC1 | -10.3% (inactive) |
| CCC(CC)c1nnc(NC(=O)C2=COCCO2)s1 | -42.7% (active) |
| COc1cccc(CN2CCc3nc(SCC(=O)Nc4ccccc4)[nH]c(=O)c3C2)c1 | 3.64% (inactive) |
| Cc1ccc(NC(=O)CSc2nc3c([nH]c4ccccc43)c(=O)n2-c2ccccc2)c(C)c1 | -35.7% (active) |
| Nc1c(C(=O)c2cccs2)sc2nsc(SCCN3CCCCC3)c12 | -42.4% (active) |
| CCOCCCNC(=O)c1ccc2nc(CCc3ccccc3)oc2c1 | -1.1% (inactive) |
| COc1cccc(CNC(=O)C2CCC(CNS(=O)(=O)c3cccs3)CC2)c1 (stereo not given) | -1.65% (inactive) |
| Oc1ccc(Cl)cc1C1C=C(c2ccc3c(c2)OCO3)NC(c2c(F)cccc2Cl)N1 (stereo not given) | -6.98% (inactive) |

| Structure (SMILES) | activity change, negative = inhibition |
| --- | --- |
| COc1cccc(C(=O)N(Cc2cccc(Cl)c2)Cc2ccco2)c1 | -12.2% (inactive) |
| COc1cccc(-n2c(=O)c3c(C)c(C(=O)N(C)C)sc3n(Cc3cccc(C)c3)c2=O)c1 | 4.64% (inactive) |
| COc1ccc2[nH]c3c(c2c1)CCN(C(=O)CCC1CCCC1)C3c1ccc(F)cc1 (stereo not given) | -3.48% (inactive) |
| O=C(NCc1ccc2c(c1)OCO2)c1c(O)nc2sccn2c1=O | 2.36% (inactive) |
| COc1ccccc1-c1nnc(C2CCN(C(=O)c3ccc(Cl)cc3)CC2)o1 | -12.2% (inactive) |
| Cc1ccc2oc(=O)c3cnn(CC(=O)NCc4ccccc4Cl)c3c2c1 | 1.96% (inactive) |
| CC(=O)Nc1c2c(nn1-c1ccc(C)cc1C)CS(=O)C2 (stereo not given) | -34.5% (active) |
| O=C(O)C1C2C=CC(C2)C1C(=O)N1CCN(CCO)CC1 (stereo not given) | -46.7% (active) |
| CCOc1ccc(S(=O)(=O)N(CC(=O)NCCSCc2ccc(C)cc2)c2ccccc2)cc1 | -1.46% (inactive) |
| CCC(=O)N1CCc2cc(S(=O)(=O)NCCC(=O)Nc3cccc(C)c3C)ccc21 | -2.16% (inactive) |
| Cc1ccc(CNS(=O)(=O)c2ccc(-c3cc(C(F)(F)F)on3)s2)cc1 | 0.708% (inactive) |
| CC(=O)N1CCN(c2ccc(NCc3ccc(C(C)C)cc3)cc2)CC1 | -50.6% (active) |
| COc1ccc(C2CC(=O)NC(=O)C2)cc1 | 6.98% (inactive) |
| COc1cc(CN2CCN(Cc3ccc(C)cc3)CC2)c([N+](=O)[O-])cc1OC | 5.79% (inactive) |
| CCOc1ccccc1N(C)C(=O)c1cc2c(s1)-c1ccccc1OC2 | 7.49% (inactive) |
| CN1CCN(C(=O)C2C3C=CC(C3)C2C(=O)O)CC1 (stereo not given) | -15.3% (inactive) |
| O=S(=O)(c1ccc(Cl)cc1)c1nnn2c1nc(NC1CCCC1)c1sccc12 | -19.7% (inactive) |
| CCOCCc1nn2c(=O)cc(COC(=O)CNC(=O)c3ccc(C(C)(C)C)cc3)nc2s1 | -0.812% (inactive) |
| COc1ccc(Cn2ccnc2SCC(=O)Nc2ccc3c(c2)OCO3)cc1 | 3.36% (inactive) |
| COc1ccc(N(C)C(=O)C2CCN(S(=O)(=O)c3cc(Br)cc4c3N(C(C)=O)CC4)CC2)cc1 | 6.85% (inactive) |
| CCOC(=O)C1CCCN(S(=O)(=O)c2cc(-c3cc(C)no3)ccc2OC)C1 (stereo not given) | -12.1% (inactive) |
